Data reported in PubChem BioAssay AID1159580 (chemical genetic matrix, 2015).
Several values for one entry are separate records, joined by “and”; a condition that tells them apart may be missing. Identical values can stand only once. Screen size: about 5,500 compounds; about 2,000 (36%) were called active. Roughly 18% stayed inconclusive and do not appear here. No stated cut-off is given here; in the data, active means normalized growth mostly below about 0.91 (no sharp cut-off); inconclusive means no clear call, values can overlap the other calls; inactive means mostly above about 0.92. The list shows a part of the results.

Test: chemical genetic growth profiling, strain panel (AID 1159580);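 further: tested at 20 µM; growth read once vehicle control cultures reached saturation at 30 °C; 1 = growth at the plate median or of vehicle wells; lower values mean less growth of the strain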
Settings: S. cerevisiae deletion strains, growth OD

Measured: normalized growth

CCC1(c2ccc(N)cc2)CCC(=O)NC1=O (configuration not stated)
active: locus YGL240W, strain doc1, hits give low values 0.876
inactive: locus YAL021C, strain ccr4, hits give low values 0.981 | locus YAL026C, strain drs2, hits give low values 0.971 | locus YAL030W, strain snc1, hits give low values 0.969 | locus YAL040C, strain CLN3, hits give low values 0.987 | locus YBL061C, strain skt5, hits give low values 0.968 | locus YBR009C, strain hhf1, hits give low values 0.984 | locus YBR021W, strain FUR4, hits give low values 1.01 | locus YBR023C, strain chs3, hits give low values 0.979 | locus YBR171W, strain sec66, hits give low values 0.957 | locus YBR229C, strain ROT2, hits give low values 0.995 | locus YBR231C, strain swc5, hits give low values 0.943 | locus YBR279W, strain paf1, hits give low values 0.988 | locus YCL011C, strain gbp2, hits give low values 0.984 | locus YCL016C, strain dcc1, hits give low values 0.994 | locus YCL029C, strain bik1, hits give low values 1 | locus YCL069W, strain vba3, hits give low values 0.956 | locus YCR088W, strain abp1, hits give low values 0.974 | locus YDL005C, strain med2, hits give low values 0.955 | locus YDL035C, strain GPR1, hits give low values 1.04 | locus YDL040C, strain nat1, hits give low values 0.978 | locus YDL074C, strain BRE1, hits give low values 0.994 | locus YDL101C, strain DUN1, hits give low values 1.01 | locus YDL134C, strain PPH21, hits give low values 1.02 | locus YDL185W, strain tfp1, hits give low values 1.01 | locus YDL192W, strain arf1, hits give low values 0.996 | locus YDR001C, strain nth1, hits give low values 0.96 | locus YDR069C, strain doa4, hits give low values 0.962 | locus YDR101C, strain arx1, hits give low values 1.01 | locus YDR137W, strain rgp1, hits give low values 1.06 | locus YDR150W, strain NUM1, hits give low values 1 | locus YDR159W, strain sac3, hits give low values 0.979 | locus YDR162C, strain NBP2, hits give low values 1.03 | locus YDR195W, strain ref2 0.926 | locus YDR297W, strain sur2, hits give low values 0.973 | locus YDR318W, strain mcm21, hits give low values 0.991 | locus YDR334W, strain swr1, hits give low values 0.964 | locus YDR335W, strain msn5, hits give low values 0.959 | locus YDR363W, strain ESC2, hits give low values 1.01 | locus YDR388W, hits give low values 0.999 | locus YDR392W, strain spt3, hits give low values 1.02 | locus YDR502C, strain sam2, hits give low values 0.999 | locus YEL003W, strain gim4, hits give low values 0.957 | locus YEL037C, strain rad23, hits give low values 0.951 | locus YEL061C, strain CIN8 (second series), hits give low values 0.961 | locus YEL061C, strain CIN8, hits give low values 1.01 | locus YER002W, strain NOP16, hits give low values 0.977 | locus YER015W, strain faa2, hits give low values 0.966 | locus YER016W, strain bim1, hits give low values 0.987 | locus YER110C, hits give low values 0.993 | locus YER111C, strain swi4, hits give low values 0.968 | locus YER155C, strain BEM2 (second series), hits give low values 0.878 | locus YER155C, strain BEM2, hits give low values 0.999 | locus YER167W, strain BCK2, hits give low values 1 | locus YFR010W, strain ubp6, hits give low values 0.945 | locus YGL078C, strain dbp3, hits give low values 0.992 | locus YGL086W, strain mad1, hits give low values 0.994 | locus YGL167C, strain pmr1, hits give low values 0.961 | locus YGL173C, strain kem1, hits give low values 0.936 | locus YGL227W, strain vid30, hits give low values 0.976 | locus YGL248W, strain PDE1, hits give low values 0.999 | locus YGL253W, strain hxk2, hits give low values 0.967 | locus YGR078C, strain PAC10, hits give low values 0.997 | locus YGR135W, strain pre9, hits give low values 0.991 | locus YGR252W, strain gcn5, hits give low values 0.992 | locus YHR013C, strain ard1, hits give low values 0.956 | locus YHR027C, strain rpn1, hits give low values 0.981 | locus YHR030C, strain SLT2, hits give low values 1 and 0.997 | locus YHR079C, strain IRE1 (second series), hits give low values 0.995 | locus YHR079C, strain IRE1, hits give low values 1.04 | locus YHR094C, strain hxt1, hits give low values 0.995 | locus YHR129C, strain ARP1, hits give low values 0.999 | locus YHR142W, strain chs7, hits give low values 0.932 | locus YHR200W, strain rpn10, hits give low values 0.999 | locus YIL066C, strain RNR3, hits give low values 1.03 | locus YIL073C, strain SPO22, hits give low values 1.03 | locus YIL125W, strain kgd1, hits give low values 0.998 | locus YIR030C, strain dcg1, hits give low values 0.995 | locus YJL092W, strain hpr5, hits give low values 0.952 | locus YJL095W, strain BCK1 (second series), hits give low values 0.97 | locus YJL095W, strain BCK1, hits give low values 0.995 and 1.03 | locus YJL115W, strain asf1, hits give low values 0.949 | locus YJL129C, strain trk1, hits give low values 0.928 | locus YJL134W, strain LCB3, hits give low values 1 | locus YJL154C, strain vps35, hits give low values 0.967 | locus YJL164C, strain tpk1, hits give low values 0.998 | locus YJL166W, strain qcr8, hits give low values 0.913 | locus YJL168C, strain set2, hits give low values 0.988 | locus YJL187C, strain SWE1 (second series), hits give low values 0.993 | locus YJL187C, strain SWE1, hits give low values 0.959 | locus YJR043C, strain POL32, hits give low values 1.02 | locus YJR066W, strain TOR1, hits give low values 0.973
